# Tb PYK inh: T. brucei pyruvate kinase inhibition; Q57TT1; TbPYK enzyme, Kinase-Glo Plus ATP luminescence, 45 min; Potency, µM (doses to about 76.8 µM), for inactives: top-dose activity, negative = inhibition, hits mostly inhibitors; hit rate 0.12% among 410,000; AID 624173; also: potency is read from the fitted curve at half-maximal effect; nearly all actives have a fitted effect of over 50% in size
#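 T. brucei PYK with substrate was exposed to pin-transferred compounds across a concentration series, then started with 130 uM ADP (final). After 45 min at room temperature, Kinase-Glo Plus luminescence was read, normalized and curve-fitted.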
# Sm TGR block: blocks Schistosoma mansoni thioredoxin glutathione reductase | Q962Y6 | purified TGR, DTNB reduction, TNB absorbance 405 nm | Potency, µM (series often up to 114 µM), for inactives: top-dose activity change, negative = inhibition, usual class: inhibitors | hit rate 3% among 360,000; also: potency is read from the fitted curve at half-maximal effect; nearly all actives have a fitted effect of over 60% in size
#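 First, TGR (20 nM dispensed) and NADPH were mixed with compound. Second, a 15 min room-temperature incubation followed. Third, further NADPH and then DTNB were added to start the reaction. Finally, TNB absorbance was monitored kinetically.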
# Giardia FBPA inh: Giardia lamblia aldolase inhibition; Potency, µM (top dose mostly 59.6 µM), for the others: top-dose activity, negative = inhibition, most hits filed as inhibitors; purified Giardia FBPA; A8B2U2; AID 2451; hit rate 0.71% among 290,000; also: potency is read from the fitted curve at half-maximal effect; nearly all actives have a fitted effect of over 55% in size
# Target sequence (A8B2U2 whole entry, looked up): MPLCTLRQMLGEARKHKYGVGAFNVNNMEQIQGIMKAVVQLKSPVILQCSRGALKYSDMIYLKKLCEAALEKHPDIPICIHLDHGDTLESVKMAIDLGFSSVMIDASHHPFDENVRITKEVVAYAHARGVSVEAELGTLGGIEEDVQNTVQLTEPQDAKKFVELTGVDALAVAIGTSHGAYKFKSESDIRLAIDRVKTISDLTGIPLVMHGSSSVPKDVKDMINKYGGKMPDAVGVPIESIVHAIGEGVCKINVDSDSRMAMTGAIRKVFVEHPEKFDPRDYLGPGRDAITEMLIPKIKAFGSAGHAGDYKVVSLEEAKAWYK
#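 40 nM FBPA preincubated 10 min at RT with compound (up to 57.5 uM final), then substrate plus GAPDH/TPI/NAD/arsenate coupling and diaphorase/resazurin added. Fluorescence read after 20 min at RT, 525/598 nm.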
# RE007 growth inh: less growth of the S. pombe RE007 Vpr strain. S. pombe RE007 Vpr strain, BacTiter-Glo ATP luminescence, 24 h. Potency, µM (doses to about 92.2 µM), inactives show at the top dose activity change, negative = less growth, hits mostly inhibitors. hit rate 0.21% among 360,000; active = well fitted falling curve with a large enough effect; inconclusive = small, poorly fitted or top-dose-only effect; inactive = no such curve, though single readings can be large or run the other way; also: potency is read from the fitted curve at half-maximal effect; nearly all actives have a fitted effect of over 50% in size
#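 Fission yeast strain RE007, carrying one chromosomally integrated HIV-1 vpr copy, was seeded at OD 0.01 in PMG+AL medium with 23 nL pinned compound. After 24 h at 30 °C and 99% humidity, viability was read by BacTiter-Glo luminescence.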
# HCMV antiviral: blocks human cytomegalovirus replication; activity change, negative = inhibition, % at 57.5 µM; HFF cells, HCMV-luciferase reporter, 72 h; hits give low values; hit rate 4.5% among 410,000; in the data active = activity change below about -60%; inconclusive = no clear call, values can overlap the other calls; inactive = above about -39%
#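 Two compound doses tested in HFFs infected with HCMV-luciferase, MOI 1 PFU/cell, 72 h at 37C. Lysate luminescence read with OneGlo; data normalized against buffer-only and 10uM Salinomycin inhibitor controls.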
# FMDV antiviral: blocks foot and mouth disease virus | FMDV antiviral cell-based qHTS | Potency, µM (doses to about 57.9 µM), without a hit: at the top dose activity change, negative = inhibition, hits mostly inhibitors | hit rate 1.2% among 410,000; calls by dose curve; tested in HEK293T cells; also: read-out not given here; potency is read from the fitted curve at half-maximal effect; nearly all actives have a fitted effect of over 45% in size
# Starred values were filed as active, the others as inactive; ? = inconclusive; / = not tested or not shown; + = active, no number; ! = a repeat was not active; [ ] = dose if it differs, or a comment. An excerpt weighted towards active compounds, which were near 7.7% of everything screened. Unless noted, calls follow the shape of the dose curve; as a rule, active = well fitted curve in the direction sought with a large enough effect; inconclusive = small, poorly fitted or top-dose-only effect, or another doubt; inactive = no such curve, though single readings can be large; an effect the other way counts as inactive or inconclusive. % is scaled to controls: 0 for no effect and ±100 for the full control effect.
SMILES,Tb PYK inh,Sm TGR block,Giardia FBPA inh,RE007 growth inh,HCMV antiviral,FMDV antiviral
COc1ccc(OC)c(NC(=O)CSc2ncnc3c2cnn3-c2ccccc2Cl)c1,-5%,?,-2%,8%,/,7.9µM*
O=C(Nc1ccc(Cl)cc1Cl)c1cc(S(=O)(=O)N2CCN(c3ccccc3F)CC2)ccc1F,1%,7%,/,/,-65*,-19%
COc1ccc2c(c1)SCCC2=O,-7%,-3%,-1%,1%,8,8%
O=C(c1ccccc1F)N1CC(=O)N2[C@H](CO)[C@H](c3ccc(Br)cc3)[C@@H]2C1,/,/,/,/,-9,/
Cc1cc(Nc2nc3ccccc3nc2Cl)n(-c2ccccc2)n1,-6%,-5%,4%,-3%,-90*,?
CC(/C=C/c1ccc(Cl)o1)=C\C(=O)O,-6%,8.9µM*,3%,-14%,-1,-6%
CCCOC(=O)c1cccc(NC(=O)c2cccnc2)c1,-7%,12%[11.4 µM],0%,-3%,-9,-4%
O=C1CCN(Cc2ccccc2)CCN1[C@H](COc1ccccc1)Cc1ccccc1,3%,-24%,-9%,-11%,-39,-15%
Cc1cc(O)c(CN2CCN(S(=O)(=O)c3cccs3)CC2)cc1C(C)C,5%,0%,/,3%,-14,?
O=C(NCCCO)c1ccc2nc(-c3ccco3)c(-c3ccco3)nc2c1,?,2.5µM*,?,-28%,35,0%
COc1cc2c(cc1OC)C(C)N(CC(=O)Nc1ccc(S(=O)(=O)N3CCCC3)cc1)CC2 (stereo not given),8%,35µM*,/,12%,?,?
CC(C)C[C@H](NC(=O)c1nc[nH]c1C(=O)NCC(=O)OC(C)(C)C)C(=O)OC(C)(C)C,1%,-26%,-22%,3%,-6,-18%
O=C(O)CC12CC3CC(C1)CC(n1ncc(NCC4CCCO4)c(Cl)c1=O)(C3)C2 (stereo not given),-5%,40µM*,-4%,-18%,28,-12%
CC(=O)N1CCOc2cc(S(=O)(=O)Nc3c(C)cccc3C(C)C)c(Cl)cc21,-10%,79µM*,/,/,7,30%
O=C(c1ccccc1)N1CCC(c2nc3ccccc3o2)CC1,2%,4%,/,/,22,15%
CCCn1c2ccccc2c2cnn(CC(=O)Nc3cc(OC)c(OC)c(OC)c3)c(=O)c21,7%,-8%,/,/,?,?
Cc1cccc(C)c1NC(=S)NCc1ccncc1,2%,28µM*,6%,9%,-19,8%
CSc1cccc(NC(=O)/C=C/c2ccccc2)c1,-6%,2%,-14%,?,15,37%
c1ccc2c(c1)Sc1ccccc1N2C[C@H]1CN2CCC1CC2,-4%,/,/,/,/,/
COc1ccc(-n2c(CNC(=O)c3ccccc3C(F)(F)F)nnc2SC)cc1,/,/,/,/,/,-9%
CCCC(NC(=S)NCC1CCCO1)C12CC3CC(CC(C3)C1)C2 (stereo not given),1%,-11%,-2%,-4%,-93*,-9%
O=C(NC1CCCCC1)c1ccc(CSc2nc3ccncc3n2Cc2ccc(F)cc2)cc1,-4%,-12%,/,/,-28,?
CCC1(C)Cc2c(sc3nc(SC)nc(NCCN(C)C)c23)CO1 (stereo not given),/,-2%,5%,-8%[3.69 µM],-108*,-14%
NC(=O)C1CCN(C(=O)c2cc(-c3ccc(Cl)cc3)nc3ccccc23)CC1,3%,/,/,-4%,30,12%
Cc1ccc2c(c1)c(=O)c(S(=O)(=O)c1ccc(C)c(C)c1)cn2CC(=O)Nc1ccccc1,-3%,1%,/,/,15,4%
SMILES,Tb PYK inh,Sm TGR block,Giardia FBPA inh,RE007 growth inh,HCMV antiviral,FMDV antiviral
N#CC(C#N)=Cc1ccc(C=C(C#N)C#N)cc1,-11%,2.2µM*,?,-19%,-37,?
Cc1nn(CCC(=O)NCc2ccc(N(C)C)cc2)c(=O)c2nn(-c3ccccc3)c(C)c12,-1%,-8%,/,-4%,-63*!,-17%
COc1cccc2sc(N3CCN(C(=O)CCS(=O)(=O)c4ccc(F)cc4)CC3)nc12,-2%,0%,/,/,-88*,20µM*
O=C(CCS(=O)(=O)c1ccc(Br)cc1)NCCc1ccccc1,-2%,50µM*,2%,21%,15,-12%
Cc1ccc(NC(=O)C2CCN(S(=O)(=O)c3ccc4c(c3)CCCC(=O)N4)CC2)c(Br)c1,-6%,-2%,/,-8%,+!,-18%
Cc1c(NC(=O)Nc2ccc(C#N)cc2)c(=O)n(-c2ccccc2)n1C,2%,-26%,4%,-20%,35,-13%
COc1ccccc1NC(=O)CSC1=NCCN1,0%,12%,-7%,/,?,0%
CCN(CC)CCN(C(=O)CCS(=O)(=O)c1ccccc1)c1nc2cc(C)cc(C)c2s1,-19%,?,-25%,-1%,-8,?
O=C1c2ccccc2C(Nc2ccc(F)c(Cl)c2)N1Cc1ccco1 (stereo not given),-19%,13µM*,-16%,-11%,-36,-25%
CCOc1ccc(S(=O)(=O)N(C(=O)c2ccncc2)c2ccc3oc(C)c(C(=O)OC)c3c2)cc1,-1%,1%,/,/,-79*,-24%
Oc1ccc(Cl)cc1-c1cc(-c2ccco2)[nH]n1,-16%,45µM*,-19%,?,-6,20%
COc1ccc(-c2cn3c(n2)sc2cc(C(=O)Nc4ccc(C)c(C)c4)ccc23)cc1,2%,29%,/,/,/,6%
Nc1ccc(Cl)cc1C(=O)c1ccccc1,-1%,14%,-11%,16%,-22,15%
COc1ccc(Cn2c(SCC(=O)N3CCN(c4ccc(F)cc4)CC3)nc3ccccc32)cc1,1%,-1%,/,/,-67*,0%
CCOC(=O)c1c(SC)n(-c2ccccc2)c(=S)n(-c2ccccc2)c1=O,-5%,0%,4%,3%,1,-14%
COc1ccc(/C=C2\CCC(C3CCCC3)C2=O)cc1 (stereo not given),-3%,0%,5%,0%,-10,-4%
COc1ccc(-c2c(C)nc3c(-c4ccc(F)cc4)cnn3c2N)cc1,0%,18%,-2%,-2%,15,31%
CSCC[C@@H]1NC(=O)C/C=C\[C@@H](C)COC(=O)[C@H](C)COC1=O,/,/,1%[12.9 µM],/,/,/
COc1cc(NC(=O)c2c(Cl)cnn2C)c(OC)cc1Cl,6%,-14%,0%,2%,-60*,-4%
CC(N)C(=O)NC1C2C(=C(O)CC(O)C2O)C(=O)OC1(C)C(Cl)Cl (stereo not given),-1%,/,/,?,-76*,?

# Screens from PubChem.
